Screening data: PubChem BioAssay, National Center for Advancing Translational Sciences (NCATS)
POLK inh = DNA polymerase kappa (human) inhibition; Q9UBT6; purified Pol kappa, fluorescent DNA synthesis assay, 10 min; Potency, µM (series often up to 107 µM), for the others: at the top dose activity, negative = inhibition, hits mostly inhibitors; 400,000 compounds, 0.53% hits; AID 588579; note: potency is the fitted concentration of half-maximal effect; % is set by controls: 0 for no effect and ±100 for the full control effect
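Here, compound and 10 nM enzyme are combined for 15 min at room temperature; adding 50 nM substrate (final) starts DNA synthesis, tracked by fluorescence at 0 and 10 min against buffer-only wells.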
Pol iota inh = DNA polymerase iota (human) inhibition; Pol iota fluorescent replication assay, 10 min; Q9UNA4; Potency, µM (top dose mostly 115 µM), for inactives: at the highest dose activity, negative = inhibition, actives largely listed as inhibitors; 390,000 compounds, 1% hits; note: potency is the fitted concentration of half-maximal effect
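Pol iota at 10 nM preincubated 15 min with compounds at room temperature; reaction started with fluorescent substrate, 50 nM final. Fluorescence read kinetically at 0 and 10 min; buffer-only wells as negative control.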
WRN inhibitor = inhibitors of human WRN helicase | Potency, µM (series often up to 114 µM), without a hit: top-dose activity change, negative = inhibition, most hits filed as inhibitors | Q14191 | 360,000 compounds, 0.46% hits | WRN helicase unwinding, fluorescent forked duplex, kinetic; note: potency is the fitted concentration of half-maximal effect; % is set by controls: 0 for no effect and ±100 for the full control effect; nearly all actives have a fitted effect of over 55% in size
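WRN at 20 nM final was preincubated with compound for 15 min at room temperature; reaction started with 100 nM forked duplex oligonucleotide carrying fluorophore and quencher plus 2 mM ATP (final). Unwinding followed kinetically by red fluorescence (ex 525/em 598 nm).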
POLH inh = blocks human DNA polymerase eta activity. Q9Y253. recombinant Pol eta, fluorescent DNA replication assay. Potency, µM (highest dose often 114 µM), for inactives: at the top dose activity change, negative = inhibition, actives largely listed as inhibitors. 390,000 compounds, 1.2% hits. AID 588591; note: potency is the fitted concentration of half-maximal effect; % is set by controls: 0 for no effect and ±100 for the full control effect
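Pol eta (10 nM) was preincubated with compounds for 15 min at room temperature, after which fluorescent replication substrate (50 nM final) was added to start the reaction. Fluorescence was read kinetically at 0 and 10 min.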
PI5P4Ka inh = inhibitors of human PI5P4K alpha; P48426; PI5P4Kalpha enzyme, ADP-Glo luminescence, 60 min; active compounds read low; max response, %; 330,000 compounds, 1.2% hits; active = max response of -50% or lower; inconclusive = between -30% and -50%; inactive = -30% or higher; note: value at the top dose of about 77 µM; % is set by controls: 0 for no effect and ±100 for the full control effect
Target sequence (P48426 whole entry, looked up): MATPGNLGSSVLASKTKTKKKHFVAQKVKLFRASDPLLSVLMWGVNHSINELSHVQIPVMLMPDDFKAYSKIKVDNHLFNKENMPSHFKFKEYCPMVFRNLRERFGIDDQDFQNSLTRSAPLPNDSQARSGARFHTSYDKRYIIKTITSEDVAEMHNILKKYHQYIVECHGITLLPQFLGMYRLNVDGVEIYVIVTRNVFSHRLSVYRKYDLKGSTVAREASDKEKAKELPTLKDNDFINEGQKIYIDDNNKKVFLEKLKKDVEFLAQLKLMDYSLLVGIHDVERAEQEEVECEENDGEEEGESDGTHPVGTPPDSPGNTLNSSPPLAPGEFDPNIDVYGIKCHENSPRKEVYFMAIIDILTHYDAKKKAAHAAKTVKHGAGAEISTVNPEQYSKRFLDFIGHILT
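ADP-Glo luminescence end-point after a 60 min room-temperature kinase reaction. PI5P4Kalpha and substrate in HEPES pH 7.4 buffer with EGTA, 0.1% CHAPS and 5% DMSO; ATP at 5 microM final.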
POLB inh = blocks human DNA polymerase beta activity. P06746. Pol beta primer extension/strand displacement, fluorescence kinetic. Potency, µM (doses to about 114 µM), inactives show top-dose activity change, negative = inhibition, usual class: inhibitors. 340,000 compounds, 1.3% hits. AID 485314; note: potency is the fitted concentration of half-maximal effect; % is set by controls: 0 for no effect and ±100 for the full control effect
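Homogeneous kinetic assay of primer extension and strand displacement by 10 nM Pol beta, preincubated 15 min at room temperature with compound before 50 nM substrate (final) was added. Read at 0 and 10 min; four-parameter Hill fit.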
* = called active by the depositor; ? = inconclusive; nt = no result given; ! = not confirmed by another sample; [ ] = remark or other dose. In the library only some 2.8% were active in any assay of this set; here they are far more common. Unless noted, calls come from the whole dose curve; as a rule, active = well fitted curve in the direction sought with a large enough effect; inconclusive = small, poorly fitted or top-dose-only effect, or another doubt; inactive = no such curve, though single readings can be large; an effect the other way counts as inactive or inconclusive.

SMILES	POLK inh	Pol iota inh	WRN inhibitor	POLH inh	PI5P4Ka inh	POLB inh
O=C(O)c1cc(-c2ccc(Cl)c(Cl)c2)n(-c2ccccc2)n1	-14%	44%	-4%	-9%	-16	11%
CC(c1ccccc1)n1c(S(=O)(=O)O)nc2ccccc21 (centres undefined)	-14%	-15%	-1%	-5%	-67*	5%
Cc1ccc(C(=O)CC2(O)C(=O)N(CCc3ccccc3)c3ccc(Br)cc32)o1 (centres undefined)	-8%	-12%	-34%	-19%	-17	2%
CCOC(=O)/C(C#N)=C/c1cccn1-c1ccc(Cl)cc1	2%	84%	-3%	-20%	-1	-7%
O=C(CSc1ccsc1[N+](=O)[O-])N1CCCCCC1	-10%	?	-1%	-10%	-14	?
CCCCCNC(=O)C(c1ccccc1F)n1c(=O)c(-c2ccco2)nc2ccccc21 (centres undefined)	nt	nt	-13%	nt	-64*	nt
C=CCn1c(SCC(=O)NC2CCCC2)nc2scc(-c3ccco3)c2c1=O	?	?	?	16µM*	-83*	25µM*
COc1ccc(Nc2nnc(-c3ccc(C)c(S(N)(=O)=O)c3)c3ccccc23)cc1	-27%	-13%	nt	-14%	nt	?
COCCn1c(=O)c(-c2cn(C)c3ccccc23)nc2cnc(Oc3cccc(Cl)c3)nc21	-8%[60.1 µM]	nt	nt	nt	nt	nt
CCS(=O)(=O)N1Cc2ccccc2CC1C(=O)Nc1ncc(C)s1 (centres undefined)	0%	17%	-4%	-11%	-11	-3%
Cc1ccccc1OCC(=O)N/N=C/c1cccc2cccnc12	-21%	18%	-15%	-2%	6	23%
Cn1c(=O)[nH]c(=O)c2c1nc(Br)n2CCCc1ccccc1	nt	nt	nt	nt	nt	33%
CC1=C(C(=O)N(C(C)C)C(C)C)CC(CC(=O)NCCc2ccccn2)C(=O)N1Cc1ccccc1 (centres undefined)	nt	nt	-1%	-30%	5	nt
CCOC(=O)c1noc2ncn(CC(=O)Nc3ccc(OC)c(Cl)c3)c(=O)c12	-9%[60.1 µM]	-29%	nt	2%	nt	?
CC(=O)c1cccc(NC(=O)CSc2nc(C3CC3)nc3ccccc23)c1	-35%	25µM*	-28%	-18%	-3	?
O=C(/C=C/[C@H]1O[C@@H](n2ccc(=O)[nH]c2=O)[C@H](O)[C@@H]1O)NC(c1ccccc1)c1ccccc1	nt	nt	-9%	nt	1	nt
Cc1cc(C)c2nc3nc(C)c(C)cc3c(N)c2c1	?	32µM*	8%[11.6 µM]	-20%	0	16µM*
Cc1nnc(-c2cnn(C)c2N)n1CCCN1CCOCC1	-19%	32%	6%[57.1 µM]	-9%	-6	-19%
O=C(NCCOC(=O)Nc1cccc2ccccc12)OCc1ccccc1	-10%	15%	-6%	-21%	15	nt
COc1ccc(/C=N/NC(=O)c2ccc(Cl)c(S(N)(=O)=O)c2)cc1OCC(N)=O	79µM*	-19%	-22%	-3%	0	-25%
COc1ccccc1N1CCN(C(=O)CCn2nc(C)c(S(=O)(=O)N3CCCC3)c2C)CC1	-12%[60.1 µM]	?	nt	5%	nt	-3%
O=C1C2=C(NC(=S)NC2c2ccc(Cl)cc2)NC(c2ccc(Cl)cc2)N1c1ccc(Cl)cc1 (centres undefined)	-11%	?	-9%	-13%	-52*	-24%
C=CCNS(=O)(=O)c1cccc2cc(C(=O)O)c(O)cc12	-19%	-2%	-15%	-14%	-57*	5%
COc1cc(/C=C2/C(=O)N(c3ccccc3)N=C2C)ccc1OS(=O)(=O)c1ccccc1	nt	nt	nt	nt	nt	8%
Cc1noc(C)c1NC(=O)N1C[C@H](O)COC[C@H]2O[C@@H](CC(=O)NCC3CCCCC3)CC[C@@H]21	nt	nt	0%	nt	2	nt
SMILES	POLK inh	Pol iota inh	WRN inhibitor	POLH inh	PI5P4Ka inh	POLB inh
CN(C)Cc1ccccc1-c1nc(NC2CCNCC2)c2ccccc2n1	14µM*	nt	nt	nt	nt	nt
CC1Cc2cc(/C=C3/SC(=S)NC3=O)ccc2O1 (centres undefined)	-16%	-5%	-15%	9%	-94*	3%
O=c1cc(CN2CCN(S(=O)(=O)c3ccc4c(c3)OCCO4)CC2)c2ccc(O)cc2o1	?	35µM*	-20%	?	nt	35µM*
CN(Cc1ccccc1C#N)S(=O)(=O)c1cccs1	6%	30%	0%	-10%	2	2%
NC(=O)c1cc(S(=O)(=O)N2CCOCC2)ccc1Sc1ccccc1N	1%	68%	-10%	-15%	4	nt
CCOc1ccc(C(=O)Nc2cccc(NC(=O)c3ccco3)c2)cc1Cl	0%	89µM*	nt	-11%	nt	-23%
Cc1ccc(-n2c(SCC(=O)Nc3ccc(Cl)cc3)nc(O)cc2=O)cc1	-16%	15%	-2%	-10%	-23	16%
Nc1cc(N)cc(-c2nc3ccccc3[nH]2)c1	-4%	16%	-25%	?	-64*	-1%
O=C1NC(c2cccc3ccccc23)Nc2ccccc21 (centres undefined)	-6%	12%	-3%	-12%	8	nt
CCc1ccc(N=C2NC(=O)/C(=C/c3cc(OC)c(OC)c(OC)c3)S2)cc1	3%	14%	-27%	-10%	7	-6%
CC(=O)NC1C(c2nc3ccccc3s2)=C(c2ccccc2)C(=O)N1c1ccc(C)cc1 (centres undefined)	-12%	0%	-7%	1%	nt	-11%
COc1ccc(C(=O)Nc2ccccc2C(=O)O)cc1NC(=O)C(c1ccccc1)c1ccccc1	-19%	7%	-12%[11.6 µM]	89µM*	?	?
O=c1c(OC2OC(CO)C(O)C(O)C2OC2OC(CO)C(O)C(O)C2OC2OC(CO)C(O)C(O)C2O)c(-c2ccc(O)c(O)c2)oc2cc(O)cc(O)c12 (centres undefined)	56µM*	50µM*	-7%	?	-2	?
C[C@@]1(C(=O)O)NCCc2cc(O)c(O)cc21	1.8µM*	nt	nt	nt	nt	nt
Cc1cccn2c(=O)c3cc(S(=O)(=O)c4ccc(F)cc4)c(=N)n(Cc4ccco4)c3nc12	?	11µM*	-4%[57.1 µM]	-8%	-2	?
O=C(CSc1nc2ncccc2[nH]1)Nc1ccccc1-c1ccccc1	-10%	1%	5%	-1%	1	4%
